Source: PubChem BioAssay (EPA / NIEHS)
Inconclusive results are not listed. Calls of active or inactive are those of the source. How the source made its calls, unless noted: active means hit-call score of the fitted dose curve at least 0.9, where 1 is the maximum; inconclusive means response in the unintended direction; inactive means score below 0.9.

Key:
[1] = TOX21_p53_BLA_p2_viability: Viability Assessment in the Tox21 HCT-116 p53 Agonism Beta-lactamase Assay, Phase 2 (AID 2283591);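 further: compound exposure lasted 16 h at 37 °C; actives lower the ATP signal meaning cytotoxicity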
Method in brief: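 HCT116 p53-bla cells, 4000/well, dosed after 5 h plating (217-fold dilution of DMSO stocks) and incubated 16 h at 37C. Viability taken as cellular ATP by CellTiter-Glo luminescence after 30 min RT; signal loss marks cytotoxicity.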

[2] = molecular target: Cellular tumor antigen p53 (Homo sapiens) (UniProt P04637); test: TOX21_p53_BLA_p2_ratio: Tox21 HCT-116 p53 Agonism Beta-lactamase Assay, Ratio, Phase 2 (AID 2283592)
Cellular tumor antigen p53 (Homo sapiens), sequence (P04637 whole entry, looked up): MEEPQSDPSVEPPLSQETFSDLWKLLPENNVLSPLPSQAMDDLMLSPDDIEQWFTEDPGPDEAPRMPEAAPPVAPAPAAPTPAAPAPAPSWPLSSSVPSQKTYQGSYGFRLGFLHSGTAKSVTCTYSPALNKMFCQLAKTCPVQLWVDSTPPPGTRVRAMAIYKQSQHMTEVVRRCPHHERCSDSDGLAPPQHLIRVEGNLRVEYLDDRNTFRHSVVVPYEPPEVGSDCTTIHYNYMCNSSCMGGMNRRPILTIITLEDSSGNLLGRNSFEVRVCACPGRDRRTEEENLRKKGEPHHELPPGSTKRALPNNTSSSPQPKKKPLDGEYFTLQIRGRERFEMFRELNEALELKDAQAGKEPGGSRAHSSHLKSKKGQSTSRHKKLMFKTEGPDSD
Method in brief: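 DMSO-normalized, positive-direction endpoint derived from the 460 nm/530 nm FRET ratio in HCT116 p53 beta-lactamase reporter cells exposed 16 h at 37C and loaded with CCF4-AM for 2 h.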

[3] = TOX21_p53_BLA_p3_viability: Viability Assessment in the Tox21 HCT-116 p53 Agonism Beta-lactamase Assay, Phase 3 (AID 2283593);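 further: cells exposed to compound for 16 h before reading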
Method in brief: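 HCT116 cells, 4000/well, dosed 5 h after plating by pin transfer (217-fold dilution from DMSO stock) and incubated 16 h at 37C, 5% CO2. Viability read as ATP luminescence with CellTiter-Glo after 30 min at room temperature.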

[4] = molecular target: Cellular tumor antigen p53 (Homo sapiens) (UniProt P04637); test: TOX21_p53_BLA_p3_ratio: Tox21 HCT-116 p53 Agonism Beta-lactamase Assay, Ratio, Phase 3 (AID 2283596)
Method in brief: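 Cells were seeded at 4000/well, rested 5 h at 37C, then dosed with DMSO compound solutions (217-fold dilution) for 16 h. CCF4-AM substrate was loaded for 2 h at room temperature, and the 460/530 nm emission ratio was fitted for gain of signal versus DMSO.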

[5] = molecular target: Cellular tumor antigen p53 (Homo sapiens) (UniProt P04637); test: TOX21_p53_BLA_p5_ratio: Tox21 HCT-116 p53 Agonism Beta-lactamase Assay, Ratio, Phase 5 (AID 2283599)
Method in brief: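 HCT-116 p53-bla cells (4000/well) plated 5 h, dosed with compound (217-fold DMSO dilution) for 16 h at 37 C; CCF4-AM substrate 2 h at room temperature. Activity is the 460/530 nm emission ratio (405 nm excitation), fitted in gain-of-signal direction versus DMSO.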

[6] = TOX21_p53_BLA_p5_viability: Viability Assessment in the Tox21 HCT-116 p53 Agonism Beta-lactamase Assay, Phase 5 (AID 2283600)
Method in brief: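 Here cell health was gauged by ATP levels in wells holding 4000 cells, each treated 16 h with DMSO-delivered compounds at 217-fold dilution; reduced luminescence marked toxicity.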

[7] = molecular target: Cellular tumor antigen p53 (Homo sapiens) (UniProt P04637); test: TOX21_p53_BLA_p4_ratio: Tox21 HCT-116 p53 Agonism Beta-lactamase Assay, Ratio, Phase 4 (AID 2283601)
Method in brief: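 HCT-116 p53 beta-lactamase reporter cells (4000/well) preincubated 5 h, then compound (217-fold dilution of DMSO stock) for 16 h at 37C. CCF4-AM substrate added 2 h at room temperature; 460/530 nm emission ratio fitted upward versus DMSO.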

[8] = CCTE_Harrill_HTTr_Viability_MCF7: CCTE's 6-hour Cell Viability Assessment for the High-Throughput Transcriptomics (HTTr) Platform, in MCF-7 cells cultured in DMEM + 10% fetal bovine serum, Harrill Lab (AID 2284010; active means hit-call score of the fitted dose curve at least 0.9, where 1 is the maximum; inactive means score below 0.9)
Method in brief: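 Read-out is propidium iodide gain of signal by high-content imaging, reflecting membrane integrity loss. Measurements are taken 6 h after dosing, eight concentrations per chemical, with DMSO serving as baseline for bidirectional curve fitting.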

[9] = CCTE_Harrill_HTTr_Apoptosis_MCF7: CCTE's 6-hour Apoptosis Assessment for the High-Throughput Transcriptomics (HTTr) Platform, in MCF-7 cells cultured in DMEM + 10% fetal bovine serum, Harrill Lab (AID 2284011; active means hit-call score of the fitted dose curve at least 0.9, where 1 is the maximum; inactive means score below 0.9)
Method in brief: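 Apoptosis in MCF-7 cells grown in DMEM with 10% fetal bovine serum was scored after a six hour exposure by high content imaging of caspase-3/7 activation (CellEvent Caspase 3/7 Green), with DMSO serving as negative control and baseline.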

[10] = CCTE_Harrill_HTTr_CellCount_MCF7: CCTE's Cell Proliferation Assessment for the High-Throughput Transcriptomics (HTTr) Platform, Harrill Lab (AID 2284012);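 further: cells exposed to compound for six hours; intended direction is loss of nuclei count meaning fewer cells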
Method in brief: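 Cell count served as viability reporter: loss of Hoechst-stained nuclei, counted by high content imaging, marks decreased growth or survival. Exposure was 6 h in MCF-7 cells across eight concentrations, with DMSO as baseline.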

Measured: AC50

O=c1[nH]c(=O)n([C@H]2C[C@H](O)[C@@H](CO)O2)cc1I
not listed: [8] | [9] | [10]
inactive: all other assays above

COC(=O)N/N=C/c1c[n+]([O-])c2ccccc2[n+]1[O-]
inactive: [1] | [2] | [3] | [4] | [5] | [7]

COC1=C(C(=O)O)N2C(=O)[C@@H](NC(=O)[C@H](N)C3=CCC=CC3)[C@H]2SC1
inactive: [1] | [2] | [3] | [4] | [5] | [7]

COc1ccc(C(=O)Nc2ccccc2)cc1[N+](=O)[O-]
not listed: [8] | [9] | [10]
inactive: all other assays above

Nc1c(Br)cc(Br)cc1CNC1CCC(O)CC1 (stereo not drawn)
inactive: [1] | [2] | [3] | [4] | [5] | [7]

CC(=O)N[C@@H](CS)C(=O)O
inactive: [1] | [2] | [3] | [4] | [5] | [7]

CCCCCCCCCCCCCCCCCC(=O)[O][Al]
inactive: [1] | [2] | [3] | [4] | [5] | [7]

CCOC(=O)Cn1cccc1-c1nc(-c2ccc(OC)cc2)c(-c2ccc(OC)cc2)s1
active: [4] 40.9 µM
not listed: [8] | [9] | [10]
inactive: all other assays above

FC(F)(F)C(Cl)Br (stereo not drawn)
inactive: [1] | [2] | [3] | [4] | [5] | [7]

O=C1CCC(=O)N1CO
inactive: [1] | [2] | [3] | [4] | [5] | [7]

N=C(N)n1cccn1
not listed: [8] | [9] | [10]
inactive: all other assays above

Nc1nc2ccc(OC(F)(F)F)cc2s1
active: [2] 7.3 µM | [4] 7.29 µM | [5] 23.9 µM | [7] 11.3 µM
inactive: [1] | [3]

COc1ccc(-c2ccc3cc(C(=O)O)ccc3c2)cc1C12CC3CC(CC(C3)C1)C2
inactive: [1] | [2] | [6] | [7]
active: [3] 3.62 µM | [4] 2.12 µM | [5] 6.67 µM

CC(=O)OC1CCC(C(C)(C)C)CC1 (stereo not drawn)
inactive: [1] | [2] | [3] | [4] | [5] | [7]

FC(F)(F)C(F)(F)C(F)(F)C(F)(F)C(F)(F)C(F)(F)C(F)(F)C(F)(F)Br
inactive: [1] | [2] | [3] | [4] | [5] | [7]

CCCCCCCCCCOc1cc2c(=O)c(C(=O)OCC)c[nH]c2cc1OCC
not listed: [8] | [9] | [10]
inactive: all other assays above

O=C(O)c1cccc(C(=O)O)c1C(=O)O
not listed: [8] | [9] | [10]
inactive: all other assays above

O=C(OOC(=O)c1ccccc1)c1ccccc1
inactive: all assays above

COc1cccc(Br)c1
inactive: [1] | [2] | [3] | [4] | [5] | [7]

CCN(CC)CCC(=O)N1c2ccccc2Sc2ccc(Cl)cc21
inactive: [1] | [2] | [3] | [4] | [5] | [7]

Nc1ccc(S(=O)(=O)Nc2ccccn2)cc1
inactive: [1] | [2] | [3] | [4] | [5] | [7]

NCCc1cnc[nH]1
not listed: [8] | [9] | [10]
inactive: all other assays above

COc1cc(OC)c(C(=O)CCCN2CCCC2)c(OC)c1
not listed: [10]
inactive: all other assays above

C[C@H](NCCc1ccc(O)cc1)[C@H](O)c1ccc(O)cc1
inactive: [1] | [2] | [3] | [4] | [5] | [7]

Cc1cccc(Nc2ncccc2C(=O)O)c1C
inactive: [1] | [2] | [3] | [4] | [5] | [7]

CCc1ccc(S(=O)(=O)O)cc1
not listed: [8] | [9] | [10]
inactive: all other assays above

CC1=C(C)C(=O)C(CCCCC#CCCCC#CCO)=C(C)C1=O
inactive: [1] | [2] | [3] | [4] | [5] | [7]
